Data reported in PubChem BioAssay AID1508600 (Functional Genomics Laboratory (NCATS/FGL), 2020).
Among all 53,000 sequences or so, about 3,700 (7%) were called active.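 How the source made its calls: active means gene knockdowns whose robust z-score for IL-1 alpha signal is at least 2 or at most -2, so actives lie on both sides; inactive means the rest.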 The entries come from a sample that favours actives as a whole.

assay: Components of the Cytosolic LPS Sensing Pathway: Gene Identification via Genome-wide siRNA Screen; details: RAW264.7 macrophages, IL-1a HTRF, actives lie on both sides, screened at 100 nM (by protocol), cells primed 5 h with Pam3CSK4 first;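 further: robust z of the log signal after scaling to non-targeting control siRNA wells of the plate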
In short: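 Cells (RAW264.7, 1×10^4 per well) were transfected with siRNA at 100 nM and cultured 48h at 37 degrees C. Pam3CSK4 was added for 5 hours; LipidA transfection followed for 24 hour. IL-1a was then measured by HTRF.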

z-score, active:
GGUGAUCCUUCUUUUUUACTT against Sgo1 -2.01, GGCAUGAAUAUGCAUUUAGTT against Arrdc3 -3.65, GGCUACGCCCACAAAAGCUTT against H1f6 -2.26, GGUUGUCAAGAAAUUACCCTT against Marchf10 2.14, GGAUCCUUACAAUAACAUUTT against Mmut 2.04, GGAUCAUCACUACUACAAUTT against 4932415M13Rik 2.37, GGAAGUGAAUAUUGAGUUUTT against Bccip 2.04, GCCUUACUGGGUUACUUGUTT against Cdkn2d 3.22, GGAACACUACCGUUUUGGGTT against Ehd2 2.55, CGAGAUAGAGUCUGGAAUUTT against 1700092C17Rik 3.91, GGCUUUUGGCUUCAACCCUTT against Slc39a14 -2.24, GGGUGACAGGUUGAUCUCATT against Tcn2 -2.11

z-score, inactive:
GGAAAAGGAGGUGGUACUGTT against Acan 0.743, GCUUCUGUGGGCAACAGUUTT against Cryba1 0.0577, GCUUACCCUGACUCCAAUUTT against Dhx33 -1.76, GCUUACAGCACAACAACAUTT against Ubap1 -0.00967, GGCCAAGUUCCAUAUCACCTT against Eefsec 0.46, GGGAGAAUCUAACUAAGCCTT against Sirt7 0.383, CCGGAGUUGAAACCUAAAATT against Hmgn5 0.524, GUUGGUUUGUUGACCUCUUTT against Arap2 0.1, GGAGGUAACAACAACAGAATT against BC028528 0.7, GCCUGUUGCUAUGAAUGGUTT against Zfp597 -0.353, GGACAAUAGAUGUGUUUGATT against Ddb2 1.57, GGACUUCUACACCUCGAAATT against Amz2 -1.05, GCUCCACACUACGUGUCAUTT against Olfr476 1.66, GGUCACCCUCAAGUACCCUTT against Thop1 -0.188, GGUCUUCUAAGAAAUUUUGTT against Fmnl2 0.407, GAAGUUCAAUGGAGAAGACTT against Arl2 -0.825, GGAAGAAGAAGGUGUAACCTT against Defb39 0.567, UGAUGCUAAGACUGAACCATT against Olfr541 -1.14, GGCUCAUCCCAAUGCUAUATT against Sdc3 0.304, GGUUUCACAUUCAUCAACUTT against Ccdc14 -1.02, CCAUUUACCUCAUAGGACCTT against Crb3 -0.239, GGCAAUGCACUUAUAACUCTT against Olfr118 0.389, GGUUACAUGGAUUGAAGCUTT against Scrn3 0.183, CCCUGAAACAAUGAAUACATT against Serpini1 0.325, GGGUAGCUACGAAGAGGAATT against Ros1 1.72, GGGCACCUUAUACCAUAGATT against Bfar 0.345, GCUCUUGACACUAGAGAUUTT against Ap1s3 0.0373, GCAUUAUUCAUAUGUUGGUTT against Fpr-rs4 -0.318, CCGCUUUCUUGCCAUUCACTT against Olfr576 -0.266, GGGAGAAAUGCAAAUAUUUTT against Mbnl2 -0.37, GGUUUCGAACUGAUGAAGCTT against Nemf 0.284, GGUGAUGCAAGAAGAAAUUTT against Aldh3a2 0.169, CGAUACACUGGUGCCCUAUTT against Tmem201 -0.158, GACCAGUGACAAGACCAUCTT against Unc45b 0.352, GGAACCUACUUGUUACCUUTT against Nlrp5 0.731, GGGAUACUUUUUAUUCAGGTT against Nmu -0.0461, GGAGUUCAAGACGGAGAAGTT against Gpr27 0.000428, GCAGUGUUGUCAAAACUUGTT against Mtfmt 1.54, GGGCAUCUUGUAUAUCUGGTT against Spata33 0.363, GUGCAGAUAUCUUUAGCAATT against Olfr159 -0.958, GGAUUUGCCUACACAUAUGTT against Nqo1 0.362, GGAUGAAAGAAAAGAAACUTT against Hoxd11 -0.335, GCCACCCACCUAAAAUCAATT against Rcsd1 -0.216, GGAAUAUCCCAACAUCUGUTT against Upp1 -0.899, GGUCAUAGAGACAGACUACTT against Lcn12 -0.378, GGAUGUAAAAUGCAGUUUATT against Tmsb4x 0.855, GCGCAGUCAGACCAUAUAUTT against Fbxl5 -0.874, GCAUUUCCUUAACACUCCCTT against Msmb -0.614, CGAUGUUUUCAUGAACGACTT against Tctex1d2 0.738, GCAUACCAUCUUAUUUUGGTT against Sptlc1 0.159, GGCUGACAAGAGAUUUAAATT against 4930430F08Rik -0.703, GGAGAAACAGAAGUAUUGATT against Nsa2 -0.559, UUGAUUUGGUAGCCUGCUCTT against Olfr1303 0.962, GGACAAUGAAGGAAUUGAUTT against Mdm4 -0.579, GGGAGAAUUGUAGAUUAUUTT against Myo10 0.475, CGCAGUCAAAUUUGAAAGUTT against Car5b 0.775, ACAGGAGUCCAUAGCCGUCTT against Aspscr1 -1.47
